From PubChem BioAssay
Records with an inconclusive call do not appear. Activity calls are given as the source filed them. Unless noted, the limit is not given here; nearly all actives have AC50 up to about 26 µM.

What was measured:
[1] = growth inhibition of DIPG glioma cells, dose response, cell-based, SU-DIPG-XVII, MIPE5.0, CellTiter-Glo, qHTS (AID 1347060); settings: SU-DIPG-XVII viability, CellTiter-Glo ATP luminescence;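 as to AC50: cells exposed to compound for 48 hours before viability readout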
[2] = growth inhibition of DIPG glioma cells, dose response, cell-based, SU-DIPG-XIII, MIPE4.0, CellTiter-Glo, qHTS (AID 1347061; cut-off not given, nearly all actives have AC50 up to about 37 µM;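 also: cells exposed to compound for 48 hours before readout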); settings: SU-DIPG-XIII viability, CellTiter-Glo ATP luminescence
[3] = growth inhibition of DIPG glioma cells, dose response, cell-based, JHH-DIPG-1, MIPE4.0, CellTiter-Glo, qHTS (AID 1347062; cut-off not given, nearly all actives have AC50 up to about 27 µM;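 as to AC50: cells exposed to compound for two days before readout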); settings: JHH-DIPG-1 viability, CellTiter-Glo ATP luminescence
[4] = growth inhibition of DIPG glioma cells, dose response, cell-based, SU-DIPG-XIII, MIPE5.0, CellTiter-Glo, qHTS (AID 1347064; cut-off not given, nearly all actives have AC50 up to about 23 µM;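 as to AC50: cells exposed to compound for 48 hours before the viability read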); settings: SU-DIPG-XIII viability, CellTiter-Glo ATP luminescence
[5] = viability loss in pontine glioma line – cell-based, SU-DIPG-XXV, MIPE5.0, CellTiter-Glo, qHTS, dose response (AID 1347065); settings: CellTiter-Glo ATP luminescence;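 also: cells exposed to compound for 48 hours before ATP readout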
[6] = JHH-DIPG-1 glioma cell viability, MIPE5.0 library, CellTiter-Glo luminescence, qHTS (AID 1347067); settings: JHH-DIPG-1 glioma viability, CellTiter-Glo ATP luminescence;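 also: cells exposed to compound for 48 hours before readout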
[7] = SU-DIPG-XXV glioma cell viability, MIPE5.0 library, qHTS (AID 1347068; cut-off not given, nearly all actives have IC50 up to about 30 µM;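 as to IC50: cells exposed to compound for 48 hours before viability readout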)
[8] = growth inhibition of DIPG glioma cells, dose response, cell-based, SU-DIPG-IV, MIPE4.0, CellTiter-Glo, qHTS (AID 1347063; cut-off not given, nearly all actives have AC50 up to about 30 µM;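 also: compound exposure lasted 48 hours before the viability readout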); settings: SU-DIPG-IV viability, CellTiter-Glo ATP luminescence
[9] = SU-DIPG-VI glioma cell viability, MIPE4.0 library, CellTiter-Glo luminescence, qHTS (AID 1347066; cut-off not given, nearly all actives have AC50 up to about 30 µM;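 also: cells exposed to compound for 48 hours before readout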); settings: CellTiter-Glo ATP luminescence
[10] = circadian clock period modulators, cell-based, LOPAC library, luminescence reporter (AID 2774; call rule not given here;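 also: values are relative to mean of DMSO wells on each plate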); settings: circadian reporter cells, at 7 µM, actives lie on both sides
[11] = test system: Hepatitis C virus NS3 helicase; experiment: HCV NS3 helicase inhibitors, primary screen, biochemical, fluorescence polarization, LOPAC1280 library (AID 687035; in the data active = inhibition above about 37%); settings: Purified HCV NS3 helicase, Cy5-dT15 ssDNA binding fluorescence polarization; stronger effect = higher value; concentration not given here
[12] = Cy5 fluorescence quenching or enhancement artefacts, artefact control for HCV NS3 helicase inhibitor project, biochemical, LOPAC1280 (AID 687037; call rule not given here); settings: Cy5-DNA-NS3h complex fluorescence interference counterscreen
[13] = test system: Aerobactin synthetase IucA (Klebsiella pneumoniae, hypervirulent); experiment: IucA enzyme inhibition, biochemical, LOPAC library, absorbance readout (AID 1346212; call rule not given here;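 also: 100% = no compound wells and 0% = no enzyme wells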); settings: IucA enzyme assay, absorbance (OD) readout; stronger effect = lower value;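 tested at 8 µM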
[14] = sensitizers of A549 cells to miR-34 induction, primary screen, imaging, A549 dox-inducible miR-34, nuclei and caspase counts (AID 1347080;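 active = compounds whose cell count with miR-34 switched on is under 0.7 times the count with it off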); settings: A549 miR-34 inducible, Hoechst nuclei count, 48 h
[15] = survival rescue of mitochondrial mutant cells in low glucose, primary screen, MELAS cybrids, Rieske KO mouse fibroblasts, CellTiter-Glo (AID 1508586;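 active = mean z-score across replicates of 1.96 or higher in either the MELAS or the Rieske mutant cell line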;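 also: z relative to plate mean and SD of compound and empty wells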)
[16] = liver-stage malaria parasite growth inhibition, primary screen, cell-based, HepG2, luciferase luminescence, HepG2 viability (AID 624349; in the data active = parasite load remaining mostly below about 12%, no sharp cut-off; inactive = mostly above about 10%;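 also: 100% = mean of DMSO negative control wells on the same plate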); settings: P. berghei liver stage in HepG2, luciferase luminescence, concentration not given here; parasite load remaining: stronger effect = lower value; viability: measured here: HepG2 viability without parasites
[17] = stronger effect = lower value, cell number ratio, induced over uninduced
[18] = measured here: relative caspase fold change +Dox/-Dox
[19] = measured here: total cells with miR-34 induction, stronger effect = lower value
[20] = measured here: total cells without miR-34 induction
[21] = MELAS cybrid survival, CellTiter-Glo 48 h, stronger effect = higher value
[22] = Rieske KO mouse fibroblast survival, CellTiter-Glo 72 h

N=C1NC(=O)N2CC12 (stereo not given)
inactive: outcome [1] | outcome [2] | outcome [4] | outcome [5] | outcome [6] | outcome [7]
active: AC50 [3] 2.09 µM

COc1cc2cc(c1Cl)N(C)C(=O)C[C@H](OC(=O)C(C)C)[C@]1(C)O[C@@H]1[C@H](C)[C@@H]1C[C@@](O)(NC(=O)O1)[C@H](OC)/C=C/C=C(\C)C2
active: AC50 [4] 0.0332 µM | AC50 [5] 0.00662 µM | AC50 [6] 0.00742 µM
inactive: outcome [1] | outcome [2] | outcome [3] | outcome [8] | outcome [9]

CCCN(CCC)CCc1c[nH]c2ccc(C(N)=O)cc12
inactive: period change [10] 0.085 h | inhibition [11] 0% | fluorescence ratio (interference) [12] 1.1 | remaining activity [13] 109%

CCN1CCN(C(=O)Cc2ccc(Nc3ncc(F)c(Nc4ccc(C(=O)Nc5ccccc5Cl)cc4)n3)cc2)CC1
inactive: outcome [2] | fold change [14, 17] 0.811
705: cell count [14, 19]
active: AC50 [1] 1.86 µM | AC50 [3] 10.5 µM | AC50 [8] 8.33 µM | AC50 [4] 6.61 µM | AC50 [5] 1.05 µM | AC50 [9] 5.9 µM | AC50 [6] 3.72 µM | IC50 [7] 23.5 µM | z-score [15, 21] 2.83
-1.29: z-score [15, 22]
0.731: fold change [14, 18]
869: cell count [14, 20]

C[C@]12CC[C@@H]3c4ccc(OC(=O)N(CCCl)CCCl)cc4CC[C@H]3[C@@H]1CC[C@@H]2OP(=O)(O)O
inactive: outcome [1] | outcome [2] | outcome [3] | outcome [8] | outcome [4] | outcome [5] | outcome [9] | outcome [6] | outcome [7]

O=C(Oc1ccc([N+](=O)[O-])cc1)N1CCN(Cc2cccc(Oc3ccccc3)c2)CC1
inactive: outcome [1] | outcome [3] | outcome [4] | outcome [5] | outcome [9] | outcome [6]
active: AC50 [2] 11.8 µM

Clc1ccccc1C(c1ccccc1)(c1ccccc1)n1cccn1
inactive: outcome [2] | outcome [9] | outcome [7]
active: AC50 [1] 23.5 µM | AC50 [5] 33.2 µM | AC50 [6] 23.5 µM

COc1ccc2c(c1)/C(=C/c1cnc[nH]1)C(=O)N2
98.5%: viability [16]
inactive: parasite load remaining [16] 16.5% | remaining activity [13] 119%

Cc1ccccc1-n1c(Cn2ncc3c(N)ncnc32)nc2cccc(C)c2c1=O
8570: cell count [14, 19]
0.968: fold change [14, 18]
inactive: outcome [1] | outcome [2] | outcome [4] | outcome [5] | outcome [6] | outcome [7] | fold change [14, 17] 0.903 | z-score [15, 21] -0.332
9490: cell count [14, 20]
0.957: z-score [15, 22]

C/C(=C\c1csc(C)n1)[C@@H]1C[C@@H]2O[C@@H]2CCC[C@H](C)[C@H](O)[C@@H](C)C(=O)C(C)(C)[C@@H](O)CC(=O)O1
active: AC50 [1] 0.00662 µM | AC50 [5] 0.00934 µM
inactive: outcome [2] | outcome [4] | outcome [9]

C=CCN(C1=NCCN1)c1c(Cl)cccc1Cl
inactive: inhibition [11] -4% | fluorescence ratio (interference) [12] 1 | remaining activity [13] 95.7%

CC(C)[C@H]1C(=O)N[C@H](CO)Cc2c[nH]c3cccc(c23)N1C
inactive: outcome [1] | outcome [2] | outcome [9] | outcome [7]

CCOP(=O)(OCC)C(C)NC(=O)N(CCCl)N=O (stereo not given)
inactive: outcome [1] | outcome [2] | outcome [3] | outcome [4] | outcome [5] | outcome [9] | outcome [6] | outcome [7]

C[Se]C[C@H](N)C(=O)O
inactive: period change [10] -0.13 h | inhibition [11] -5% | fluorescence ratio (interference) [12] 1 | remaining activity [13] 106%

C=CCN1CCc2cccc3c2[C@H]1Cc1ccc(O)c(O)c1-3
inactive: period change [10] 0.185 h | inhibition [11] -3% | fluorescence ratio (interference) [12] 1.1 | remaining activity [13] 110%

N=c1c2c(-c3ccccc3)c(-c3ccccc3)n(Cc3ccccc3)c2ncn1C1CCC(O)CC1 (stereo not given)
active: AC50 [1] 18.6 µM | AC50 [8] 8.33 µM | AC50 [4] 16.6 µM | AC50 [5] 20.9 µM | IC50 [7] 18.6 µM
inactive: outcome [2]

CSCC[C@@H](NC(=O)[C@@H](Cc1ccccc1)NC(=O)CNC(=O)CNC(=O)[C@@H](N)Cc1ccc(O)cc1)C(=O)O
inactive: outcome [1] | outcome [2] | outcome [3] | outcome [8] | outcome [4] | outcome [5] | outcome [6] | outcome [7]

O=C(O)CNC(=O)c1c(O)c2ccccc2n(Cc2ccccc2)c1=O
7930: cell count [14, 20]
-0.159: z-score [15, 22]
inactive: outcome [1] | outcome [2] | outcome [3] | outcome [8] | outcome [4] | outcome [5] | outcome [9] | outcome [6] | outcome [7] | fold change [14, 17] 1.05 | z-score [15, 21] -0.124
0.358: fold change [14, 18]
8330: cell count [14, 19]

C/C=C(\C)C(=O)N[C@@H](c1ccccc1)[C@@H](O)C(=O)O[C@H]1C[C@@]2(O)[C@@H](OC(=O)c3ccccc3)[C@@H]3[C@]4(OC(C)=O)CO[C@@H]4C[C@H](O)[C@@]3(C)C(=O)[C@H](OC(C)=O)C(=C1C)C2(C)C
inactive: outcome [2] | outcome [3] | outcome [8] | outcome [9]
active: AC50 [1] 0.0132 µM | AC50 [5] 0.0235 µM

C=C(C)[C@@H]1CCC(C)=C[C@H]1c1c(O)cc(CCCCC)cc1O
active: AC50 [1] 26.3 µM | AC50 [4] 23.5 µM | AC50 [6] 23.5 µM

CC(C)(C)c1cc(C=C(C#N)C#N)cc(Br)c1O
active: AC50 [1] 20.9 µM | AC50 [4] 18.6 µM | AC50 [5] 23.5 µM | AC50 [6] 18.6 µM
7700: cell count [14, 19]
inactive: parasite load remaining [16] 43.4% | outcome [7] | fold change ([14]; stronger effect = lower value) 0.886 | z-score [15, 21] -0.608
165%: viability [16]
8690: cell count [14, 20]
1.14: fold change [14, 18]
-0.108: z-score [15, 22]
